In PubChem BioAssay one finds z-score data, which are given here for 36 compounds.

Structures are written as SMILES. The source made the active and inactive calls.

This assay in a line: E. coli growth modulation, two-sided OD650, primary screen, E. coli filamentation project, strain DRC41, 24 h (AID 1093).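 Also: MC1000 strain lacking acrAB efflux and sulA so SOS filamentation is blocked; test concentration not given here.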 Particulars: OD650, 24 h, higher = more signal, called active from +8 up or from −8 down.
Consider `COc1ccc(C(O)C2C=CC3C(=O)N(c4ccccc4)C(=O)C3N2Nc2ccc(C#N)cc2)c2ccccc12` (stereo unspecified), for which the z-score is -0.945 (inactive).

With `COCCOC(=O)N1C(=O)[C@@]2(c3ccccc31)[C@H](C(=O)N1CCN(c3ncccn3)CC1)[C@H]1C(=O)O[C@H](c3ccccc3)[C@H](c3ccccc3)N1[C@@H]2c1ccc(OCCO)cc1`, the z-score is 1.75 (inactive).

For the compound `CC=CC(O)C1C=CC2C(=O)N(c3ccccc3)C(=O)C2N1Nc1ccccc1` (stereo unspecified), the z-score was 0.143 (inactive).

Regarding `Cc1ccc(S[C@]2(C(=O)NCC(F)(F)F)CC(=O)N(Cc3ccccc3)[C@@H]2c2ccc(CO)cc2)cc1`, the z-score is -1.68 (inactive).

As to `[N-]=[N+]=Nc1ccccc1C[C@@]1(C(=O)O)N=C(c2ccc(OCCCO)cc2)O[C@@H]1c1ccccc1`, the z-score is -0.0393 (inactive).

Regarding `COCCCNC(=O)[C@]1(Cc2ccccc2CN=[N+]=[N-])N=C(c2ccc(OCCCO)cc2)O[C@@H]1c1ccccc1`, the z-score is 1.01 (inactive).

As to `CC(C)OC(=O)CC(=O)CC(O)c1cccc(C#N)c1` (stereo unspecified), the z-score was 0.435 (inactive).

Consider `CCCC=C(CCC)[C@@H](NP(=O)(c1ccccc1)c1ccccc1)c1ccc(C(F)(F)F)cc1`, for which the z-score was -0.159 (inactive).

`CCCN1C(=O)[C@]2(Cc3ccccc3)N=C(c3ccc(OCCCO)cc3)O[C@@H]2c2ccccc21`: the z-score is 1.05 (inactive).

Turning to `C[C@]12C(=O)N(CCCCCCO)[C@@H]3C(=O)N(c4ccc(Cl)cc4)CC=CC31O[C@@H]1/C=C\CCCOC(=O)C12` (stereo partly specified), the z-score is 1.19 (inactive).

For `COCCOC(=O)N1C(=O)[C@@]2(c3ccccc31)[C@H](c1ccc(OCCO)cc1)N1[C@H](c3ccccc3)[C@H](c3ccccc3)OC(=O)[C@H]1[C@@H]2C(=O)Nc1nc2ccccc2s1`, the z-score is 1.16 (inactive).

Regarding `C=CCN1Cc2ccccc2C[C@@]2(N=C(c3ccc(OCCCO)cc3)O[C@H]2c2ccccc2)C1=O`, the z-score is 0.55 (inactive).

On to `CN(C)CCCCNC(=O)[C@H]1C[C@H]2C(=O)N3CCC[C@H]3C(=O)N2[C@H]1c1ccc(O)cc1`, for which the z-score is 1.27 (inactive).

Turning to `COC1(C)CN(Cc2ccccc2Br)[C@H](/C=C/c2ccccc2)[C@H](Cc2ccccc2)O1` (stereo partly specified), the z-score is 1.07 (inactive).

For `COc1cc(OC)c(C(O)C2C=CC3C(=O)N(c4ccccc4)C(=O)C3N2Nc2ccc(C#N)cc2)cc1Br` (stereo unspecified), the z-score was -0.409 (inactive).

Take `O=C(O)[C@]1(Cc2ccccc2)N=C(c2ccc(OCCCO)cc2)O[C@@H]1c1ccccc1`: the z-score is 0.377 (inactive).

Consider `O=C1c2ccccc2[C@@]2(Cc3ccccc3N(C3CC3)C2=O)[C@H](c2ccc(CO)cc2)N1C1CCCCC1`, for which the z-score is -0.1 (inactive).

For the compound `COCCOC(=O)N1C(=O)[C@@]2(c3cc(C#CCC(C(=O)OC)C(=O)OC)ccc31)[C@H](c1ccc(OCCO)cc1)N1[C@H](c3ccccc3)[C@H](c3ccccc3)OC(=O)[C@H]1[C@@H]2C(=O)N1CCN(c2ncccn2)CC1`, the z-score was 1.75 (inactive).

In the case of `O=C1O[C@@H](c2ccccc2)[C@@H](c2ccccc2)N2[C@@H](c3ccccc3OCCO)[C@]3(C(=O)Nc4ccc(C#CCCO)cc43)[C@@H](C(=O)N3CCN(c4ncccn4)CC3)[C@H]12`, the z-score is 0.935 (inactive).

Regarding `COc1cc(CO)cc(I)c1O[C@H]1C=C(C(=O)NCCO)C[C@@H](N(CC2CCCCC2)C(=O)c2ccc(C(F)(F)F)cc2)[C@@H]1O`, the z-score was 1.78 (inactive).

Take `Cc1c(NC(=O)/C(C#N)=C/C=C/c2ccccc2[N+](=O)[O-])c(=O)n(-c2ccccc2)n1C`: the z-score is 1.02 (inactive).

Take `CCC[C@@H]1C[C@@]1(CCC)[C@@H](NP(=O)(c1ccccc1)c1ccccc1)c1ccc(Cl)cc1`: the z-score is -1.79 (inactive).

On to `C=CCN1C(=O)[C@]2(CC=C)N=C(c3ccc(OCCCO)cc3)O[C@@H]2c2ccccc21`, for which the z-score was 1.02 (inactive).

In the case of `O=C1c2ccccc2[C@](Cc2ccccc2I)(C(=O)NCCN2CCOCC2)[C@H](c2ccc(CO)cc2)N1Cc1ccccc1`, the z-score was 0.47 (inactive).

Consider `COC(=O)[C@@]1(Cc2ccc(F)cc2)[C@H]2c3cc(C(=O)N4CCCC4)n(CCc4c[nH]c5ccc(OC)cc45)c3C[C@H]2CN1C(=O)c1ccccc1`, for which the z-score was -0.803 (inactive).

Turning to `O=C1c2ccccc2[C@](Cc2ccccc2I)(C(=O)NCc2ccccc2)[C@H](c2ccc(CO)cc2)N1C1CCCCC1`, the z-score was -0.403 (inactive).

For the compound `COCC(=C=CC[C@H](O)c1cccc(OCCO)c1)C[C@H](O)c1ccccn1`, the z-score was 0.559 (inactive).

For the compound `CN1C2C=C(CCCO)C(C3C(=O)N(C(N)=O)C(=O)C32)C1c1cccs1` (stereo unspecified), the z-score was 0.155 (inactive).

In the case of `CN(C)CCCNC(=O)[C@@H]1c2ccccc2C(=O)N(Cc2ccc(OC(F)(F)F)cc2)[C@H]1c1ccc(CO)cc1`, the z-score is -0.883 (inactive).

`CC(C)(C)OC(=O)CC[C@]1(C(=O)NCCN2CCOCC2)N=C(c2ccc(OCCCO)cc2)O[C@H]1c1ccccc1`: the z-score is 0.437 (inactive).

Consider `CC(C)CNC(=O)[C@@H]1c2ccccc2C(=O)N(Cc2cc(F)cc(C(F)(F)F)c2)[C@H]1c1ccc(CO)cc1`, for which the z-score is 2.93 (inactive).

On to `C=C(/C(=C/C[C@@H](OC(=O)c1ccncc1)c1ccc(OCCO)cc1)c1cc(C(=O)OC)ccc1OC)C(C)C`, for which the z-score was 0.681 (inactive).

`C=C(CCCC)/C(=C/C[C@@H](OC(=O)c1ccncc1)c1cccc(OCCO)c1)c1cnc2ccccc2c1`: the z-score is 0.657 (inactive).

For `C=CCOC(=O)[C@H]1[C@@H]2C(=O)O[C@@H](c3ccccc3)[C@@H](c3ccccc3)N2[C@@H](c2ccc(OCCOC(=O)[C@H]3C[C@H]4C(=O)N[C@@H](Cc5ccccc5)C(=O)N4[C@H]3c3cccc(OCCO)c3)cc2)[C@]12C(=O)Nc1ccc(I)cc12`, the z-score was -0.0451 (inactive).

Turning to `Cc1ccc(S[C@]2(C(=O)NC3CC3)CC(=O)N(Cc3ccccc3Cl)[C@@H]2c2ccc(CO)cc2I)cc1`, the z-score was 0.481 (inactive).

For the compound `C[C@@H]1ON(c2ccc(C(=O)OC(C)(C)C)cc2)[C@H](c2ccc(Br)cc2)[C@H]1C(=O)N1C(=O)OC[C@H]1Cc1ccccc1`, the z-score is 0.425 (inactive).
